Data published in PubChem BioAssay AID540276 (National Center for Advancing Translational Sciences (NCATS), 2011).
Among all 300,000 compounds or so, about 5,400 (1.8%) were called active. Roughly 28% stayed inconclusive and do not appear here. For the sample, actives were picked, then their nearest neighbours and some compounds at random. Unmarked numbers belong to inactive results. Calls follow the shape of the full dose curve; tested in HEK293 cells.

Assay: qHTS for inhibitors of binding or entry into cells for Marburg Virus
Details: Marburg virus pseudotyped entry inhibition, cell reporter; series mostly up to 37.8 µM; activity change, negative = inhibition: at the top concentration
% is scaled to controls: 0 for no effect and ±100 for the full control effect; potency is read from the fitted curve at half-maximal effect.

First: Clc1ccc(CN2CCCCCC2)cc1Cl
Second: CC(CN1CCCCC1)c1ccccc1 (centres undefined)
The “activity change, negative = inhibition” value of the first is lower: 1.88% for the first, 13.2% for the second.

Compared with `c1ccc(C(CN2CCCCC2)c2ccccc2)cc1`, `OC(COc1ccccc1)CN1CCN(c2cccc(Cl)c2)CC1` (centres undefined) is higher in “activity change, negative = inhibition” value: -13.7% for the first, 13.8% for the second.

Compared with `CCOc1ccc(NC(=O)CN(C)C(=O)Cc2sc(C)nc2-c2ccc(F)cc2)cc1OCC`, `Cc1ccc(S(=O)(=O)NCC(=O)Nc2ccc3c(c2)OCCO3)cc1` is higher in “activity change, negative = inhibition” value: 1.92% for the first, 4.18% for the second.

Compared with `COC(=O)C1CCCCN1C(=O)c1ccc(OC2CCN(C(C)=O)CC2)c(OC)c1` (centres undefined), `O=C(OCC(=O)N1CCN(C(=O)c2ccco2)CC1)c1ccc(Cl)c(Cl)c1` is higher in “activity change, negative = inhibition” value: 7.23% for the first, 26.2% for the second.

Going from `COc1ccccc1OCC(O)CN1CCOCC1` (centres undefined) to `O=C(Oc1cccc(C(=S)N2CCOCC2)c1)c1cccc(Cl)c1`, the “activity change, negative = inhibition” value rises from -0.819% to 5.5%.

First: O=c1[nH]c(NCCO)nnc1Cc1ccc(Cl)cc1
Second: CN(CC(=O)NCc1cccnc1)S(=O)(=O)c1cc(Cl)ccc1Cl
The “activity change, negative = inhibition” value of the first is higher: -1% for the first, -29.2% for the second.

Going from `O=C1CCCCC(=O)c2ccccc2N1` to `C/C(=C\C(=O)c1ccc(Br)cc1)N1CCCCC1`, the “activity change, negative = inhibition” value falls from 28.7% to 2.93%.

Going from `Cc1nc2ccc(N)nc2nc1C` to `Cc1nc2cc3c(cc2s1)OCO3`, the “activity change, negative = inhibition” value rises from 19.2% to 23.4%.

Going from `Cn1c(Cc2cccs2)nnc1SCC(=O)Nc1ccccc1` to `O=C(NCC(=O)N1CCN(c2ccccc2F)CC1)c1cccs1`, the “activity change, negative = inhibition” value rises from 6.62% to 29.6%.

Compared with `COc1ccccc1C(=O)NCCC(=O)NC(C)CCc1ccccc1` (centres undefined), `O=C(COC(=O)c1ccccc1C(=O)N1CCN(c2ccccc2)CC1)NCc1ccccc1` is lower in “activity change, negative = inhibition” value: 8.66% for the first, -18.8% for the second.

Going from `COc1ccc2nc(Nc3nc4cc5c(cc4s3)OCCO5)sc2c1` to `CCc1c(C)sc(NC(=O)/C=C/c2ccc3c(c2)OCO3)c1C(=O)OC`, the “activity change, negative = inhibition” value falls from 6.42% to -15.3%.

Going from `CCN(CC)S(=O)(=O)c1cc(C(=O)Nc2cc(S(=O)(=O)N3CCOCC3)ccc2N2CCCC2)ccc1F` to `COc1ccccc1NS(=O)(=O)c1ccc(C(=O)N2CCN(c3ccccc3O)CC2)cc1`, the “activity change, negative = inhibition” value falls from -14.7% to -25.2%.

Going from `Cc1nn(Cc2ccccc2)c(C)c1NS(=O)(=O)c1ccccc1` to `NN=C(NN=Cc1ccccc1)c1ccccc1`, the “activity change, negative = inhibition” value rises from -5.29% to 3.82%.

First: COc1cc2c(cc1OC)/C(=C/C(=O)c1ccc(NC(C)=O)cc1)NCC2
Second: O=C(/C=C/c1ccc2c(c1)OCO2)NCc1ccc(F)cc1
The “activity change, negative = inhibition” value of the first is lower: -26.2% for the first, 5.87% for the second.

In the case of `Cc1cc(N/C=C\C(=O)c2cccc3ccccc23)no1`, the “activity change, negative = inhibition” value is reported as 2.44%.

With `COc1ccc(C(O)(C2CCCCC2)C(CN2CCCC2)c2ccccc2)cc1` (centres undefined) the Potency was 8.91 µM (active).
In the case of `COc1ccccc1OCCNCC(O)COc1cccc2[nH]c3ccccc3c12` (centres undefined), the Potency is reported as 11.6 µM (active).
For `CC(C)(C)NCC(O)COc1cccc2[nH]c(=O)[nH]c12` (centres undefined), the Potency was “inactive”.
In the case of `COc1ccc(Cc2nnc(N/N=C/c3ccccc3O)[nH]c2=O)cc1OC`, the Potency is reported as 3.66 µM (active).
For `c1ccc2c(c1)C(=NC1CCCCC1)NC2=NC1CCCCC1`, the Potency was 5.8 µM (active).
For `CC[C@]1(O)C(=O)OCc2c1cc1n(c2=O)Cc2cc3ccccc3nc2-1`, the Potency was 0.0251 µM (active).
In the case of `c1c2c(cc3sc(N4CCCCC4)nc13)OCCO2`, the Potency is reported as 0.562 µM (active).
For `CCCN(CCc1ccccc1)C1CCc2c(O)cccc2C1` (centres undefined), the Potency was 15.8 µM (active).
In the case of `CC1CN/C(=C\C(=O)c2ccc(Br)cc2)C(=O)N1` (centres undefined), the Potency is reported as 2.24 µM (active).
In the case of `Cc1cccc(NC(=O)/C=C/c2ccc3c(c2)OCO3)n1`, the Potency is reported as 6.51 µM (active).
For `Oc1ccc(N2CCN(C(=S)NCc3ccccc3)CC2)cc1`, the Potency was 3.16 µM (active).

Compared with `Cc1ccc(NC(=O)CSc2nnc(CNC(=O)c3ccccc3F)o2)cc1Cl`, `Cc1cc(OCC(=O)NCC(O)c2ccccc2)c2c(C)c(C)c(=O)oc2c1` (centres undefined) is lower in “activity change, negative = inhibition” value: 21.5% [at 46.1 µM] for the first, -12.1% [at 46.1 µM] for the second.

Compared with `O=C(N/N=C/c1ccoc1)c1ccc(Cl)cc1Cl`, `O=C(Nc1cccc(Cl)c1N1CCOCC1)c1cccnc1` is lower in “activity change, negative = inhibition” value: -2.57% [at 46.1 µM] for the first, -10.6% [at 46.1 µM] for the second.

Going from `CCOc1ccc(-n2c(O)c(/C=N/Nc3nnc(C)c(=O)[nH]3)c3ccccc3c2=O)cc1` to `COc1ccc(OCC(=O)NCCS(=O)(=O)N2CCN(c3ccc(F)cc3)CC2)cc1`, the “activity change, negative = inhibition” value rises from -12.6% [at 46.1 µM] to -0.979% [at 46.1 µM].

Compared with `COCCOC(=O)C1=C(C)NC(=O)NC1c1cc2c(cc1Br)OCO2` (centres undefined), `Cc1c(C)n2c(SCC(=O)NC3CCCC3)nnc2[nH]c1=O` is higher in “activity change, negative = inhibition” value: 0.203% [at 46.1 µM] for the first, 22.3% [at 46.1 µM] for the second.

First: C1CCC2=C(C1)CN1CCCC1=N2
Second: NC(=O)c1ccc(N2CCCC2)nc1
The “activity change, negative = inhibition” value of the first is higher: 2.94% [at 46.1 µM] for the first, -7.25% [at 46.1 µM] for the second.

Compared with `Cc1cccc(NC(=O)C2CCN(C(=O)NC3CCCCC3)CC2)c1`, `O=C(O)C1C2C=CC(O2)C1C(=O)Nc1ccccn1` (centres undefined) is higher in “activity change, negative = inhibition” value: 6.86% [at 46.1 µM] for the first, 7.56% [at 46.1 µM] for the second.

Going from `COc1ccc(N(CC(=O)NCc2ccc(F)cc2)C(=O)CCC(=O)Nc2nccs2)cc1` to `Oc1ccccc1N1CCN(C(=S)NCc2ccccc2)CC1`, the “activity change, negative = inhibition” value rises from -4.66% [at 46.1 µM] to 2.88% [at 46.1 µM].
